Compound activity as filed in PubChem.
A selection: hits, their analogues and other compounds. The true share with any hit is near 2.8%.
PMP22 txn: Cell-based coincidence reporter assay to measure PMP22 gene transcription in S16 Pmp22-F2sN cells - Primary screen. S16 Pmp22-F2sN Schwann cells, FLuc/NLuc coincidence luminescence, 24 h. AID 1508649, 2021. Potency, µM (highest dose often 57.5 µM), inactives show top-dose activity change, negative = inhibition, usual class: inhibitors. 43,000 tested, 2% active; active = clear falling dose curves in both reporters; inconclusive = both reporters move, but less clearly or upward; inactive = either reporter flat; the % is the NLuc reporter signal; also: % is scaled to controls: 0 for no effect and ±100 for the full control effect
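qHTS, 1536-well. Cells seeded, compounds added by pin tool, 24 h 37C. Nano-Glo reagent 1 (lysis/FLuc), 10 min RT, read; Stop&Glo, 10 min RT, read NLuc.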
pS6 MEF inh: Acumen qHTS Assay for Inhibitors of the mTORC1 Signaling Pathway in MEF (Tsc2-/-, p53-/-) Cells: Sytravon; Potency, µM (doses to about 38.3 µM), without a hit: at the highest dose activity change, negative = inhibition, most hits filed as inhibitors; AID 493208, 2011; Tsc2-/- p53-/- MEF, phospho-rpS6 immunofluorescence/PI, 24 h; 44,000 tested, 0.78% active;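 also: plate controls were DMSO for no effect and rapamycin for full effect; nearly all actives have a fitted effect of over 50% in size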
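Tsc2-/-, p53-/- MEFs (empty-vector stable line) in DMEM + 10% FBS were treated with compounds 24 h at 37 degree Celsius, fixed, and immunostained for phospho-rpS6 (Alexa-488) with propidium iodide counterstain. Laser-scanning cytometry gave % positive cells, normalized against 7.5 nM rapamycin and DMSO.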
GALC G270D act: A Novel Cell-Based Assay to Identify Small Molecules for B -Galactocerebrosidase | P54803 | 145M-Twi-hGALC-G270D cells (Twitcher mouse brain line with human GALC G270D), HMU-beta-Gal fluorescence, 48 h | Potency, µM (series often up to 57.5 µM), usual class: activators | 45,000 tested, 0.1% active; also: 0% is about no effect; nearly all actives have a fitted effect of over 65% in size
Target sequence (P54803 whole entry G286D): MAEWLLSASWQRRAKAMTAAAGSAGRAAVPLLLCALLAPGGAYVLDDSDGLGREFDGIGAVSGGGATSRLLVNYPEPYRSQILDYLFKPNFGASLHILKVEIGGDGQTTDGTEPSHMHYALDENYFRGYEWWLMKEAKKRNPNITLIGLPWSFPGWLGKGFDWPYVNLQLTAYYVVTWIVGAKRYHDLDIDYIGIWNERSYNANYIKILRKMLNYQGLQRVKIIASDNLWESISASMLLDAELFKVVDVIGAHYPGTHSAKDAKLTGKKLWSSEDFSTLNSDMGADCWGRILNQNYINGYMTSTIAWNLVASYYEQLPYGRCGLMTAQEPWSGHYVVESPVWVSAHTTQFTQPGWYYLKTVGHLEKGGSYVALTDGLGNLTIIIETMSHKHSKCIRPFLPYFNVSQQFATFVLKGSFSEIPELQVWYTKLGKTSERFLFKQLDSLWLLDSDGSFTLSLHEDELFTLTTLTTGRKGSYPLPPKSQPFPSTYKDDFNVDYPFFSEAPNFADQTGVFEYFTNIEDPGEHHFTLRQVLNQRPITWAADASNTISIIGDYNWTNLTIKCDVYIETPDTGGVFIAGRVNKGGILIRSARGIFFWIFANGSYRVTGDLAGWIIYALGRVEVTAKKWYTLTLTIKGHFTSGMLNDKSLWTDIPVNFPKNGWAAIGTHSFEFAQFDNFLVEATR
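Fluorogenic HMU-b-Gal hydrolysis (0.1 mM final, pH 5.2 citrate-phosphate with 1 mg/mL sodium taurocholate; carbonate stop buffer) measures mutant GALC activity after compound treatment of live 145M-Twi Twitcher brain cells stably carrying human GALC-G270D, with wild-type GALC line alongside; activation sought.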
S16 F2sN tox: Cell viability qHTS assay in S16 Pmp22-F2sN cells; S16 Pmp22-F2sN Schwann cells viability, CellTiter-Glo, 24 h; Potency, µM (titrated, usually from 57.5 µM), for the others: at the top dose activity change, negative = cytotoxicity, actives largely listed as cytotoxic; 43,000 tested, 0.48% active; AID 1508642, 2021; also: % is scaled to controls: 0 for no effect and ±100 for the full control effect; nearly all actives have a fitted effect of over 65% in size
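Viability was measured by CellTiter-Glo luminescence (15 min, room temperature). This followed 24 h at 37 °C of compound exposure (23 nL pin transfer) in S16 Pmp22-F2sN Schwann cells, 500-1,000 per well.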
Numbers without * were called inactive; i = inactive; ? = inconclusive; . = no result shown. Unless noted, calls follow the shape of the dose curve; as a rule, active = well fitted curve in the direction sought with a large enough effect; inconclusive = small, poorly fitted or top-dose-only effect, or another doubt; inactive = no such curve, though single readings can be large; an effect the other way counts as inactive or inconclusive. Potency is read from the fitted curve at half-maximal effect.

SMILES	PMP22 txn	pS6 MEF inh	GALC G270D act	S16 F2sN tox
COc1ccc(OC)c(NC(=O)c2c(NCc3ccc(C)o3)sc3c2CCCCC3)c1	?	?	i	?
COc1ccc(-c2nc(CN3CCC(C(=O)NCCCN4CCN(c5ccccc5F)CC4)CC3)c(C)o2)cc1OC	?	14.7µM*	i	?
CCCCN(CC)C(=O)c1nn(-c2ccc(OC)cc2)c(=O)c2c1c1ccccc1n2C	?	-7.5%	i	-0.1%
CCc1cccc(N2C(=O)CS(=O)(=O)C23C(=O)N(Cc2ccccc2)c2ccc(C)cc23)c1 (stereo not given)	-31.8%	-3.5%	i	?
COc1ccc(CNC(=O)C(=O)NCC(c2ccco2)S(=O)(=O)c2ccc(Cl)cc2)cc1 (stereo not given)	-4.9%	-15.4%	i	-3.1%
CN(Cc1ccccc1)C(=O)CSc1c2c(nc3ccc(Cl)cc13)CCCC2	?	13.1µM*	i	?
O=C(NCCc1ccc(Cl)cc1)C(=O)NCC(c1ccco1)S(=O)(=O)c1ccc(Cl)cc1 (stereo not given)	?	1.17µM*	i	?
CCOc1ccc(-n2c(=O)c3c(C)c(C(=O)N(C)C)sc3n(Cc3cc(C)ccc3C)c2=O)cc1	4.5%	0.7%	i	2.1%
CC1CCCN(CCCNC(=O)c2cc3c(Cl)nc4ccccc4c3s2)C1 (stereo not given)	?	18.5µM*	i	?
CCCCS(=O)(=O)c1oc(-c2cccs2)nc1S(=O)(=O)c1ccc(F)cc1	3.03µM*	2.07µM*	i	2.82µM*
CCCCC(=O)O[C@]1(C(=O)CO)[C@@H](C)C[C@H]2[C@@H]3CCC4=CC(=O)C=C[C@]4(C)[C@@]3(F)[C@@H](O)C[C@@]21C	.	.	i	.
O=C(Cc1ccccc1)Nc1sc2c(c1C(=O)Nc1ccccc1)CCCCC2	?	?	i	-12.3%
COc1ccccc1CCNC(=O)C(=O)NCC(c1ccco1)S(=O)(=O)c1ccc(C)cc1 (stereo not given)	-15.4%	-14.0%	7.94µM*	?
Cc1ccccc1-c1nc(CN2CCCC(C(=O)NCc3ccc(Cl)cc3)C2)c(C)o1 (stereo not given)	?	2.8%	i	9.5%
CC(=O)N1c2ccc(S(=O)(=O)NCC3CCC(C(=O)Nc4ccc(C)c(C)c4)CC3)cc2CC1C (stereo not given)	?	-21.0%	i	-24.6%
CCOc1cc(C2CC(=O)Nc3cc4c(cc32)OCCO4)ccc1O (stereo not given)	-29.9%	-1.5%	i	?
COc1ccc(/C=C(\C#N)c2nc(-c3cc4c(ccc5ccccc54)oc3=O)cs2)cc1O	8.91µM*	3.5%	i	?
O=C(Cn1cnc2onc(-c3ccc(Cl)cc3)c2c1=O)Nc1ccc(F)cc1	?	-5.4%	i	-16.8%
COc1ccccc1NC(=O)C1CCC(CNS(=O)(=O)c2ccc3c(c2)CC(C)N3C(C)=O)CC1 (stereo not given)	18.9µM*	?	i	?
Cc1ccc(/C=C(\C#N)c2nc(-c3cc4c(ccc5ccccc54)oc3=O)cs2)cc1	0.4%	3.1%	?	-6.2%
Cc1c(Cl)ccc2sc(N3CCN(C(=O)CCS(=O)(=O)c4ccc(F)cc4)CC3)nc12	11.9µM*	-18.5%	i	?
Cc1c(-c2nsc(NC(=O)c3cccs3)n2)nnn1-c1ccc(F)cc1	0.6%	4.2%	i	-1.4%
O=C(CCS(=O)(=O)c1nc(-c2cccs2)cc(C(F)(F)F)n1)Nc1cc(Br)ccc1O	?	?	i	10µM*
CNS(=O)(=O)c1cn(CC(=O)N2CCN(c3cccc(C)c3C)CC2)cc1S(=O)(=O)NC	-40.0%	-3.0%	i	1.8%
COc1ccccc1Nc1c2c(nc3ccc(NC(=O)c4cccc(OC)c4OC)cc13)CCCC2	?	16.5µM*	i	?
[O-][n+]1ccccc1SSc1cccc[n+]1[O-]	.	.	i	.
Cc1ccc(S(=O)(=O)C(CNC(=O)C(=O)NCCc2ccc(Cl)cc2)c2ccco2)cc1 (stereo not given)	-56.7%	-0.5%	i	-28.6%
CCN(CC)S(=O)(=O)c1ccc(NC(=O)CCc2c(C)nc3cc(-c4ccc(Cl)cc4)nn3c2C)cc1	7.77µM*	11.7µM*	i	?
Cc1ccc(C)c(Nc2cc(C(=O)NCCCN(C)C3CCCCC3)c3ccccc3n2)c1	?	?	i	?
COC(=O)c1c(NC(=O)c2ccc(S(=O)(=O)N3CCCC(C)C3)cc2)sc2c1CCN(C(C)C)C2 (stereo not given)	?	0.9%	i	-3.9%
